Measured values taken from the supplement of paper PMC6555819.

How the values were obtained:
Assay in all cases: PBM binding z-score (relative to random genomic background probes); higher = stronger binding; sequences stand for … in GC…GCGATTGACAGCGTAGAATGAAGG
[1] = tested on: RARb homodimer (NR concentration 270 nM)
How it was run: (§1)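 The probes on custom Agilent 4×180K protein-binding microarrays were double-stranded, with 34-nt variable regions bearing direct-repeat seeds, single-nucleotide variants, half-site ablations and random human genomic background sequences. Incubation lasted 1 h with ligand-free nuclear receptor dimers in PBS pH 7.4, 2% milk, 0.02% Triton X-100, 1 mM DTT, 0.2 mg/mL BSA and 0.4 mg/ml salmon testes DNA. Antibodies against each partner (one per run) detected bound dimers, and fluorescence scans were regression-normalized. Binding z-scores take the random background probes as reference.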

[2] = tested on: RARg:RXRa (NR concentration 270 nM, RXRa partner concentration 90 nM)
How it was run: as §1

[3] = tested on: RARg homodimer (NR concentration 270 nM)
How it was run: as §1

[4] = tested on: RXRa DBDmut IVT, anti-RXR (DBD mutation: RXRa K156A/R161A, NR concentration 90 nM)
How it was run: as §1

[5] = tested on: RXRa homodimer (NR concentration 180 nM)
How it was run: as §1

[6] = tested on: THRa:RXRa (NR concentration 90 nM, RXRa partner concentration 90 nM)
How it was run: as §1

[7] = tested on: THRa homodimer (NR concentration 90 nM)
How it was run: as §1

[8] = tested on: VDR:RXRa (NR concentration 270 nM, RXRa partner concentration 90 nM)
How it was run: as §1

[9] = tested on: VDR homodimer (NR concentration 270 nM)
How it was run: as §1

Sequence: GATACAGGGTCATCTAGAGGCCAGAGTATGGAAA
- PBM binding z-score [1]: 3.71
- PBM binding z-score [2]: 7.56
- PBM binding z-score [3]: 5.37
- PBM binding z-score [4]: 3.39
- PBM binding z-score [5]: 6.6
- PBM binding z-score [6]: 3.76
- PBM binding z-score [7]: 0.837
- PBM binding z-score [8]: 5.14
- PBM binding z-score [9]: 2.85

Sequence: CGTCCAAGGTCAAGGGCAGTGAAAGAGACTCGAA
- PBM binding z-score [1]: 4.22
- PBM binding z-score [2]: 5.8
- PBM binding z-score [3]: 6.3
- PBM binding z-score [4]: 3.02
- PBM binding z-score [5]: 5
- PBM binding z-score [6]: 3.87
- PBM binding z-score [7]: 2.22
- PBM binding z-score [8]: 3.68
- PBM binding z-score [9]: 1.92

Sequence: ACTATCAGGCCAAGGGTCACTCAAGATTAGTCCG
- PBM binding z-score [1]: 3.89
- PBM binding z-score [2]: 4.3
- PBM binding z-score [3]: 3.73
- PBM binding z-score [4]: 1.23
- PBM binding z-score [5]: 4.05
- PBM binding z-score [6]: 3.35
- PBM binding z-score [7]: 0.937
- PBM binding z-score [8]: 3.13
- PBM binding z-score [9]: 1.45

Sequence: CGAACTAGGTCACCAGGACAATGAAGAGGTTGGA
- PBM binding z-score [1]: 3.4
- PBM binding z-score [2]: 4.27
- PBM binding z-score [3]: 5.1
- PBM binding z-score [4]: 1.58
- PBM binding z-score [5]: 3.35
- PBM binding z-score [6]: 3.7
- PBM binding z-score [7]: 2.12
- PBM binding z-score [8]: 2.21
- PBM binding z-score [9]: 0.459

Sequence: CAAACTAGGTCAAGGTCAAAGTAGGTTTGTGCCA
- PBM binding z-score [1]: 5.18
- PBM binding z-score [2]: 6.25
- PBM binding z-score [3]: 6.86
- PBM binding z-score [4]: 3.11
- PBM binding z-score [5]: 6.11
- PBM binding z-score [6]: 4.6
- PBM binding z-score [7]: 3.96
- PBM binding z-score [8]: 5.54
- PBM binding z-score [9]: 4.8

Sequence: CGAACTAGGGCAAAGGACAGTGAAAGGCGACGTA
- PBM binding z-score [1]: 1.44
- PBM binding z-score [2]: 1.1
- PBM binding z-score [3]: 1.87
- PBM binding z-score [4]: 0.227
- PBM binding z-score [5]: -0.0436
- PBM binding z-score [6]: 0.0548
- PBM binding z-score [7]: -0.953
- PBM binding z-score [8]: -0.612
- PBM binding z-score [9]: -0.515

Sequence: ATCGAAAGGTGGACGAGGTGAGTATACACCGTTT
- PBM binding z-score [1]: 0.375
- PBM binding z-score [2]: 0.545
- PBM binding z-score [3]: 0.833
- PBM binding z-score [4]: -0.461
- PBM binding z-score [5]: 0.799
- PBM binding z-score [6]: 1.77
- PBM binding z-score [7]: 0.434
- PBM binding z-score [8]: 0.85
- PBM binding z-score [9]: -0.347

Sequence: CGAACCAGGTCAAAGGACAGTGAAAGGCGACGTA
- PBM binding z-score [1]: 2.94
- PBM binding z-score [2]: 4.32
- PBM binding z-score [3]: 4.33
- PBM binding z-score [4]: 2.36
- PBM binding z-score [5]: 3.81
- PBM binding z-score [6]: 3.21
- PBM binding z-score [7]: 1.24
- PBM binding z-score [8]: 2.44
- PBM binding z-score [9]: 1.15

Sequence: CGAACTTGGTCACCAGGACAGTGAAGAGGTTGGA
- PBM binding z-score [1]: 1.06
- PBM binding z-score [2]: 0.959
- PBM binding z-score [3]: 1.47
- PBM binding z-score [4]: -0.0208
- PBM binding z-score [5]: 0.727
- PBM binding z-score [6]: 1.63
- PBM binding z-score [7]: 0.644
- PBM binding z-score [8]: 0.809
- PBM binding z-score [9]: -0.0725

Sequence: CGTCAACGTTCAACTAAGGTAACGTAAAGCACGC
- PBM binding z-score [1]: 0.8
- PBM binding z-score [2]: 0.496
- PBM binding z-score [3]: 0.603
- PBM binding z-score [4]: 0.449
- PBM binding z-score [5]: 0.587
- PBM binding z-score [6]: 3.84
- PBM binding z-score [7]: 1.68
- PBM binding z-score [8]: 0.25
- PBM binding z-score [9]: 0.137

Sequence: GCTAGTTGGTCAGTAAATGGTCACACACCGGTCG
- PBM binding z-score [1]: 1.28
- PBM binding z-score [2]: 0.401
- PBM binding z-score [3]: 0.586
- PBM binding z-score [4]: 0.286
- PBM binding z-score [5]: 0.551
- PBM binding z-score [6]: -0.021
- PBM binding z-score [7]: -0.105
- PBM binding z-score [8]: -0.166
- PBM binding z-score [9]: 0.116

Sequence: ACTCGGGGGACAAAGGTCAGAGCTACGCCAGTGA
- PBM binding z-score [1]: 4.56
- PBM binding z-score [2]: 7.2
- PBM binding z-score [3]: 6.12
- PBM binding z-score [4]: 2.06
- PBM binding z-score [5]: 6.34
- PBM binding z-score [6]: 3.82
- PBM binding z-score [7]: 1.07
- PBM binding z-score [8]: 4.66
- PBM binding z-score [9]: 1.81

Sequence: TCATATAGGTAATAGGTGAAAGTCGGTGTGGTAA
- PBM binding z-score [1]: 0.632
- PBM binding z-score [2]: 0.482
- PBM binding z-score [3]: 0.284
- PBM binding z-score [4]: 1.59
- PBM binding z-score [5]: 1.53
- PBM binding z-score [6]: 0.534
- PBM binding z-score [7]: 0.384
- PBM binding z-score [8]: 0.883
- PBM binding z-score [9]: 0.435

Sequence: CGATGTAGGTTAAGGGGGTCATTCAGTTTGAAAG
- PBM binding z-score [1]: 3.87
- PBM binding z-score [2]: 5.19
- PBM binding z-score [3]: 4.02
- PBM binding z-score [4]: 2.93
- PBM binding z-score [5]: 5.85
- PBM binding z-score [6]: 3.81
- PBM binding z-score [7]: 2.8
- PBM binding z-score [8]: 7.68
- PBM binding z-score [9]: 6.65

Sequence: CCGAGTAGGTTACGATGGGGCATTCAGTGCGAAT
- PBM binding z-score [1]: 0.657
- PBM binding z-score [2]: 0.828
- PBM binding z-score [3]: 0.851
- PBM binding z-score [4]: 0.0778
- PBM binding z-score [5]: 0.63
- PBM binding z-score [6]: 1.08
- PBM binding z-score [7]: -0.789
- PBM binding z-score [8]: 0.842
- PBM binding z-score [9]: 0.231

Sequence: CGAACTAGGTCAAAGGACACTGAAAGGCGACGTA
- PBM binding z-score [1]: 3.06
- PBM binding z-score [2]: 4.19
- PBM binding z-score [3]: 4.7
- PBM binding z-score [4]: 1.6
- PBM binding z-score [5]: 3.12
- PBM binding z-score [6]: 2.69
- PBM binding z-score [7]: 0.861
- PBM binding z-score [8]: 1.74
- PBM binding z-score [9]: 0.852

Sequence: CGTCCAAGGTCAAAGGTCAGCGAAGAGATGACGG
- PBM binding z-score [1]: 5.39
- PBM binding z-score [2]: 8.99
- PBM binding z-score [3]: 8.41
- PBM binding z-score [4]: 3.72
- PBM binding z-score [5]: 10.4
- PBM binding z-score [6]: 5.06
- PBM binding z-score [7]: 2.63
- PBM binding z-score [8]: 6.91
- PBM binding z-score [9]: 3.77

Sequence: CCGAGTAGGTTACGAGGGGGCATACAGTGCGAAT
- PBM binding z-score [1]: 2.29
- PBM binding z-score [2]: 3.21
- PBM binding z-score [3]: 2.68
- PBM binding z-score [4]: 1.2
- PBM binding z-score [5]: 2.14
- PBM binding z-score [6]: 3.61
- PBM binding z-score [7]: 0.618
- PBM binding z-score [8]: 4.67
- PBM binding z-score [9]: 2.68

Sequence: GATACAGAGTCAGCTAGAGGCCAGAGTATGGAAA
- PBM binding z-score [1]: -0.00482
- PBM binding z-score [2]: 0.958
- PBM binding z-score [3]: 0.249
- PBM binding z-score [4]: -0.732
- PBM binding z-score [5]: -0.0704
- PBM binding z-score [6]: -0.305
- PBM binding z-score [7]: -1.05
- PBM binding z-score [8]: -0.601
- PBM binding z-score [9]: -0.0123

Sequence: ACTAGTTGGTAAGCTGAGGTCACACACAATTCGG
- PBM binding z-score [1]: 4.01
- PBM binding z-score [2]: 3.45
- PBM binding z-score [3]: 2.93
- PBM binding z-score [4]: 1.25
- PBM binding z-score [5]: 3.57
- PBM binding z-score [6]: 4.52
- PBM binding z-score [7]: 5.19
- PBM binding z-score [8]: 3.71
- PBM binding z-score [9]: 3.29

Sequence: CTATGTAGGTTAAGGGGGACATTCAGTTTGAAAG
- PBM binding z-score [1]: 1.99
- PBM binding z-score [2]: 1.81
- PBM binding z-score [3]: 1.7
- PBM binding z-score [4]: 1.47
- PBM binding z-score [5]: 1.39
- PBM binding z-score [6]: 2.23
- PBM binding z-score [7]: 1.37
- PBM binding z-score [8]: 4.95
- PBM binding z-score [9]: 2.64

Sequence: CTCGAAAGGTCGTCCTCAGGTGAGTATACCAAAC
- PBM binding z-score [1]: 3
- PBM binding z-score [2]: 5.29
- PBM binding z-score [3]: 4.2
- PBM binding z-score [4]: 2.35
- PBM binding z-score [5]: 4.82
- PBM binding z-score [6]: 4.13
- PBM binding z-score [7]: 1.94
- PBM binding z-score [8]: 3.41
- PBM binding z-score [9]: 1.84

Sequence: CGAACTAGTTCAAGGACAGTGAATCTCCGCACGC
- PBM binding z-score [1]: 0.95
- PBM binding z-score [2]: 0.588
- PBM binding z-score [3]: 0.91
- PBM binding z-score [4]: 1.78
- PBM binding z-score [5]: 0.544
- PBM binding z-score [6]: 2.01
- PBM binding z-score [7]: 1.47
- PBM binding z-score [8]: 0.348
- PBM binding z-score [9]: 0.883

Sequence: CCGAGTAGGTTACGAGGGGGCACTCAGTGCGAAT
- PBM binding z-score [1]: 2.29
- PBM binding z-score [2]: 3.19
- PBM binding z-score [3]: 2.39
- PBM binding z-score [4]: 0.868
- PBM binding z-score [5]: 2.17
- PBM binding z-score [6]: 3.74
- PBM binding z-score [7]: 0.205
- PBM binding z-score [8]: 4.68
- PBM binding z-score [9]: 2.68

Sequence: ACTTACGGGTCAACGAAGTTATAGCACGCGTATA
- PBM binding z-score [1]: 3.02
- PBM binding z-score [2]: 5.31
- PBM binding z-score [3]: 4.65
- PBM binding z-score [4]: 1.66
- PBM binding z-score [5]: 5.31
- PBM binding z-score [6]: 2.78
- PBM binding z-score [7]: -0.0625
- PBM binding z-score [8]: 4.19
- PBM binding z-score [9]: 0.948

Sequence: CGTCAAAGTTCAACTAAGTTAACGTAAAGCACGC
- PBM binding z-score [1]: 4.02
- PBM binding z-score [2]: 5.7
- PBM binding z-score [3]: 6.78
- PBM binding z-score [4]: 4.7
- PBM binding z-score [5]: 5.2
- PBM binding z-score [6]: 4.32
- PBM binding z-score [7]: 0.349
- PBM binding z-score [8]: 5.16
- PBM binding z-score [9]: 3.74
